High-throughput results as filed in PubChem BioAssay.
WRN helicase inh: blocks human WRN helicase. WRN helicase unwinding, fluorescent forked duplex, kinetic. Potency, µM (highest dose often 114 µM), for the others: at the highest dose activity change, negative = inhibition, hits mostly inhibitors. 360,000 tested, 0.46% active. AID 651768; also: % is scaled to controls: 0 for no effect and ±100 for the full control effect; nearly all actives have a fitted effect of over 55% in size
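Enzyme (20 nM final) and test compound sit together 15 min at room temperature before substrate addition. Substrate is a single-forked duplex oligonucleotide (100 nM) labelled with fluorophore and quencher, with 2 mM ATP; helicase unwinding raises red fluorescence, read kinetically.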
Pol eta inh: blocks human DNA polymerase eta activity; Potency, µM (series often up to 114 µM), without a hit: at the highest dose activity change, negative = inhibition, hits mostly inhibitors; recombinant Pol eta, fluorescent DNA replication assay; 390,000 tested, 1.2% active; Q9Y253; also: % is scaled to controls: 0 for no effect and ±100 for the full control effect
Target sequence (Q9Y253 whole entry, looked up): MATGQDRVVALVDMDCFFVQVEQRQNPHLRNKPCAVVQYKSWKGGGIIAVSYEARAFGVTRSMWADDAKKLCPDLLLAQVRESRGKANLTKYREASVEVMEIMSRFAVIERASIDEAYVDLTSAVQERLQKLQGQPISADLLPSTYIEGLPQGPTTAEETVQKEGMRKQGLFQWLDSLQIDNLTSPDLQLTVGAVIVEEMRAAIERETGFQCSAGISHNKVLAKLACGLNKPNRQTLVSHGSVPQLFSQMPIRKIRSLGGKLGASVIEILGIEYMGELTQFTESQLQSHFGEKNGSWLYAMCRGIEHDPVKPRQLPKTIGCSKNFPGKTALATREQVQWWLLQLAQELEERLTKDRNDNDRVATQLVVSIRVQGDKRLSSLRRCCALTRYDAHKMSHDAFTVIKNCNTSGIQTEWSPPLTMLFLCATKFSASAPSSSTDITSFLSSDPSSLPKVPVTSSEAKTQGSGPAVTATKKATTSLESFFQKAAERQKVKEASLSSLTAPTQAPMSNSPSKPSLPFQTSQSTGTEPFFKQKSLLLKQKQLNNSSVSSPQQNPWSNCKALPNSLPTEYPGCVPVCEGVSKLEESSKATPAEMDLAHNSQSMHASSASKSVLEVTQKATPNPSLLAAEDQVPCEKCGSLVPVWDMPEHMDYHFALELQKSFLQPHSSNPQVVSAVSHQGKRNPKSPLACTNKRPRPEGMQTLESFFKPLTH
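Pol eta (10 nM) was preincubated with compounds for 15 min at room temperature, after which fluorescent replication substrate (50 nM final) was added to start the reaction. Fluorescence was read kinetically at 0 and 10 min.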
POLK inh: blocks human DNA polymerase kappa activity | Q9UBT6 | purified Pol kappa, fluorescent DNA synthesis assay, 10 min | Potency, µM (doses to about 107 µM), inactives show at the highest dose activity, negative = inhibition, hits mostly inhibitors | 400,000 tested, 0.53% active | AID 588579; also: % is scaled to controls: 0 for no effect and ±100 for the full control effect
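Kinetic fluorescence screen: compound preincubated 15 min RT with 10 nM enzyme; 50 nM substrate (final) initiates; reads at 0/10 min.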
FEN1 inhibitor: inhibitors of human flap endonuclease 1. AID 588795. Recombinant FEN1 flap cleavage, fluorescence, 15 min. 390,000 tested, 0.35% active. P39748. Potency, µM (series often up to 114 µM), for inactives: at the highest dose activity change, negative = inhibition, actives largely listed as inhibitors; also: % is scaled to controls: 0 for no effect and ±100 for the full control effect; nearly all actives have a fitted effect of over 65% in size
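Concentration–response screening of FEN1 (10 nM): 15 min compound preincubation at room temperature, reaction started with 50 nM substrate and read at 0 and 15 min. Corrected, normalized data were fitted by a four-parameter Hill equation.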
POLI inh: blocks human DNA polymerase iota activity. Q9UNA4. Pol iota fluorescent replication assay, 10 min. Potency, µM (series often up to 115 µM), without a hit: at the highest dose activity, negative = inhibition, usual class: inhibitors. 390,000 tested, 1% active
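Fluorescent replication assay read twice, at 0 min and 10 min after adding 50 nM (final) substrate. Enzyme (10 nM) and compounds were first incubated 15 min at room temperature; enzyme-free buffer wells were negative controls.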
POLB inh: DNA polymerase beta (human) inhibition; 340,000 tested, 1.3% active; P06746; Potency, µM (titrated, usually from 114 µM), without a hit: at the top dose activity change, negative = inhibition, usual class: inhibitors; AID 485314; Pol beta primer extension/strand displacement, fluorescence kinetic; also: % is scaled to controls: 0 for no effect and ±100 for the full control effect
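10 nM enzyme + cpd, 15 min RT; start with substrate 50 nM final; read 0 min and after 10 min RT. Corrected, normalized data; 4-parameter Hill curve fit.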
Numbers without * were called inactive; ? = inconclusive; . = no result shown; [ ] = remark or other dose. In the library only some 2.4% were active in any assay of this set; here they are far more common. Calls follow the shape of the dose curve; as a rule, active = well fitted curve in the direction sought with a large enough effect; inconclusive = small, poorly fitted or top-dose-only effect, or another doubt; inactive = no such curve, though single readings can be large; an effect the other way counts as inactive or inconclusive. Potency is read from the fitted curve at half-maximal effect.

SMILES	WRN helicase inh	Pol eta inh	POLK inh	FEN1 inhibitor	POLI inh	POLB inh
O=C(Nc1ccccc1O)c1ccc2c(c1)C(=O)N(N1C(=O)c3ccccc3C1=O)C2=O	-35.5%	-19.6%	-13.1%	0.0%	6.9%	28.2µM*
O=C1NC(=O)/C(=C\c2ccc(OCc3cccc(C(=O)O)c3)c(Cl)c2)N1	-27.5%	-12.8%	-3.5%	3.6%	80.5%	-1.0%
O=C(Nc1ccccc1)Nc1ccc(NC(=O)c2ccccc2O)cc1	-1.5%[57.1 µM]	2.6%	-9.6%	-18.9%	-26.6%	31.6µM*
Cc1cnc2c(C)ccc(C)c2c1/C=C/c1ccc(N(C)C)cc1	.	.	-0.6%	0.3%	-11.4%	.
CCc1ccccc1N1CC(C(=O)Nc2cc(S(=O)(=O)N3CCCC3)ccc2Cl)CC1=O (stereo unspecified)	-34.3%	15.8µM*	?	-9.2%	50.1µM*	.
Cc1ccc(-n2nc(C)c3c2OC(N)=C(C#N)C3c2ccoc2)cc1 (stereo unspecified)	-29.2%	-1.3%	-17.2%	-2.9%	20µM*	28.2µM*
O=c1ccc(C(F)(F)F)cn1Cc1cc(=O)n2cc(Br)ccc2n1	-6.4%	-1.7%	?	-11.2%	?	12.6µM*
Nc1[nH]c(N=NC(=O)c2ccc(Cl)cc2)c2ccccc12	-31.0%[57.1 µM]	0.2%	1.0%	4.0%	18.7%	79.4µM*
Cc1ccc(OCC(=O)Nc2ccccc2C(=O)OCc2cc(=O)n3ccsc3n2)cc1	.	?	-14.2%[60.1 µM]	-1.6%	-18.4%	2.82µM*
N[C@@H](Cc1cc(-c2ccc(Cl)cc2Cl)cc(CP(=O)(O)O)c1O)C(=O)O	.	.	1.78µM*	.	.	.
COCCNc1cc(-c2ccccc2C)ncn1	.	.	31.6µM*	.	.	.
COc1cc(/C=C(\C#N)c2nc3ccccc3[nH]2)ccc1OCc1cccc(C(F)(F)F)c1	.	.	-5.9%	-23.1%	?	3.55µM*
C[Se]CC[C@H](N)C(=O)O	.	.	5.6%[19.4 µM]	.	.	.
CCN1CCN(Cc2ccc(NC(=O)c3ccc(C)c(NC(=O)c4ccno4)c3)cc2C(F)(F)F)CC1	-2.2%	1.8%	21.7%	-1.5%	13.1%	-10.0%
COc1ccc(/C=C/C(=O)Nc2ccc3nc4c(c(Nc5ccccc5OC)c3c2)CCCC4)cc1	.	6.6%	-43.2%	9.9%	?	12.3%
CCN(C(=O)COC(=O)c1cccnc1)c1cccc2ccccc12	-8.9%	-2.7%	-8.0%	-16.9%	-12.3%	.
O=C1NC(c2cccc(Br)c2)=N/C1=C\c1ccco1	-3.5%	3.9%	-84.6%	-2.6%	25.1µM*	44.7µM*
CCCCCCCCNc1ccc(/C=C/c2ccnc3ccccc23)cc1	.	.	?	-32.9%	?	.
CC(=O)c1cccc(-n2c(CCC(=O)O)ccc2-c2ccccc2)c1	4.5%	-17.7%	-5.1%	9.6%	?	?
CN(C)c1ccc(/C=C2\CCc3cc(N)ccc32)cc1	.	.	-8.9%	-20.6%	6.9%	.
O=C(OCc1nnc(-c2ccccc2)o1)c1ccc(S(=O)(=O)NCc2ccco2)cc1	-22.8%	22.4µM*	?	-12.0%	?	3.55µM*
O=C1CSC(=S)N1Nc1ccccc1	?	-9.4%	-6.0%	8.9%	31.6µM*	.
Cc1ccc(SCC(=O)NC(=O)NCc2ccco2)cc1C	.	.	.	.	.	39.8µM*
CC(C)N(C(=O)Cn1cc(S(=O)(=O)Cc2ccc(C(F)(F)F)cc2)c2ccccc21)C(C)C	.	-13.4%	-4.6%	7.1%	2.3%	2.2%
CC(C)(C)c1ccc(Cn2cnc3c(cnn3C(C)(C)C)c2=O)cc1	.	.	6.1%	14.1%	-16.4%	.
SMILES	WRN helicase inh	Pol eta inh	POLK inh	FEN1 inhibitor	POLI inh	POLB inh
CC(C)=CC(=O)OCC(=O)Nc1ncc(Cl)c(C)c1Cl	?	79.4µM*	?	-1.1%	?	39.8µM*
COc1ccc(NC(=O)c2cc3ccccc3cc2OC)cc1	-14.3%	-12.8%	?	-0.5%	?	7.7%
COc1cc(C2Nc3cccc4cccc(c34)N2)ccc1OC(C)=O	-29.7%	14.1µM*	-19.5%	39.8µM*	?	-21.5%
NC(=N\N=Cc1ccco1)/C(N)=N/N=Cc1ccco1	-34.3%	44.7µM*	-38.7%	-16.4%	?	.
CN(C(=O)COC(=O)c1ccccc1OCC(=O)Nc1ccc(Br)cc1)c1ccccc1	.	.	-11.7%	6.2%	-29.8%	.
O=C(Nc1nc2c(F)cc(F)cc2s1)c1ccc(S(=O)(=O)N2CCc3ccccc32)cc1	.	-10.7%	-11.0%[60.1 µM]	10.2%	?	31.6µM*
COC(=O)c1ccc2c(c1)SC1=C(CCCC1=O)N2	79.4µM*	-15.2%	-17.1%	-8.9%	-23.4%	-0.1%
CC(=O)Oc1ccc(C(=O)Nc2cccc(-c3nnc(-c4ccco4)o3)c2)cc1	-31.5%	-13.9%	-15.3%	-0.7%	57.9%	20µM*
COc1cc(N=c2ssnc2Cl)cc(OC)c1	50.1µM*	-5.5%	6.5%	0.1%	-14.3%	-8.6%
CCN(CC)CCNC(=O)c1ccc(NC(=O)c2cc(-c3ccco3)nc3ccccc23)cc1	6.8%	-6.4%	-20.9%	?	?	-2.9%
O=C1C2C3C=CC(C3)C2C(=O)N1/N=C/c1ccc(-c2ccccc2[N+](=O)[O-])o1 (stereo unspecified)	-26.0%[57.1 µM]	-6.4%	-11.5%	-0.5%	7.1%	32.1%
CCOc1ccc(/C=C/C2=Cc3c(sc(NC(=O)CSc4n[nH]c(N)n4)c3C#N)C(C)(C)C2)cc1	44.7µM*	-7.2%	-22.9%	-7.5%	?	-1.1%
CC(C)(O)C(O)COc1c2ccoc2cc2oc(=O)ccc12 (stereo unspecified)	-1.3%	?	?	3.3%	?	22.4µM*
CCOC(=O)c1sc(NC(=O)c2ccc(=O)[nH]c2)nc1C	-31.5%	?	5.5%	-2.1%	14.5%	13.7%
COc1ccc(C2Nc3ccccc3C(=O)N2Cc2ccccc2)cc1COc1ccccc1F (stereo unspecified)	.	.	2.2%	3.4%	31.6%	.
C=CC#CC[N+]1(CC#Cc2ccccc2)CCOCC1	22.4µM*	35.5µM*	?	17.8µM*	?	3.7%
COc1ccc(CCn2c(C)cc(C(=O)COC(=O)c3ccc(NC(=O)CC#N)cc3)c2C)cc1	-27.4%	79.4µM*	?	-18.4%	?	12.7%
CCC(C)NC(=O)c1cc2cc3ccc(OC)cc3nc2s1 (stereo unspecified)	-11.4%	?	?	-21.6%	-15.1%	50.1µM*
Cc1ccc(/C=C/C(=O)N2CCN(Cc3ccccc3)CC2)o1	7.1%	-20.6%	-11.2%	6.1%	14.0%	0.7%
CCOc1ccc2nc(NC(=O)CSc3nc(-c4ccccc4)c(C#N)c(=O)[nH]3)sc2c1	?	50.1µM*	-19.1%	-10.7%	?	-26.9%
Cc1cc(OCC(=O)Nc2ccc(CN3CCOCC3)cc2)c2c(C)c(C)c(=O)oc2c1	7.6%	-8.2%	-12.1%	-19.5%	-16.3%	2.3%
Cc1cnc2c(C)cccc2c1/C=C/c1ccc(N(C)C)cc1	.	.	-11.1%	-26.6%	1.1%	.
CSCC[C@H](NC(=O)[C@H](Cc1ccccc1)NC(=O)[C@H](Cc1cnc[nH]1)NC(=O)CNC(=O)[C@@H](NC(=O)[C@H](C)NC(=O)[C@H](Cc1c[nH]c2ccccc12)NC(=O)[C@H](CCC(N)=O)NC(=O)[C@@H]1CCCN1C(=O)[C@@H](NC(=O)[C@@H]1CCC(=O)N1)C(C)C)C(C)C)C(N)=O	.	.	10.2%[60.1 µM]	.	.	.
